Whole data set: some 35,000 sequences, median “fluorescence intensity (a.u.)” near 10,000, cut for the highest 2% near 52,000. The full list was thinned out, with the highest values kept by preference.

The target in the test is T1, OsWOX13 (Oryza sativa, UniProt Q5QMM3 1-267).
T1 sequence: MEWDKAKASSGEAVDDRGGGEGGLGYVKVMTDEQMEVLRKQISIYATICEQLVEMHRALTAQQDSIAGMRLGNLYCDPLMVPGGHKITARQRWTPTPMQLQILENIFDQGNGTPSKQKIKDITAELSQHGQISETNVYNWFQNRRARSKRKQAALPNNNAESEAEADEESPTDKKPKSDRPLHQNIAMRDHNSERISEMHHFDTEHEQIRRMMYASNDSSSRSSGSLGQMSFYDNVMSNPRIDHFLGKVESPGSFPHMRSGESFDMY
The test is described as follows: protein-binding microarray (RPBM); PBS, 2% BSA, 51.3 ng/ul salmon testes DNA, 50 uM zinc acetate, 200 nM TF, 25 C, 1 h; high values mean tight binding. As to conditions: protein: recombinant; tags: N-terminal polyhistidine and DsRed monomer fusion (pET32a); label: CyDye5-dUTP incorporated in the synthesized complementary strand; 3' TTTTT single-stranded linker to array surface; dsDNA, one strand shown. A digest of the protocol: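 The binding signal is fluorescence intensity per feature, in arbitrary units, read on an Axon 4000B scanner. Polyhistidine- and DsRed-tagged transcription factors (N-terminal fusions) from E. coli BL21-CodonPlus were purified on Ni–NTA and applied at 200 nM for 1 h at 25 °C to a double-stranded, BSA-blocked custom Agilent array in buffer with 50 µM zinc acetate.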
Regarding “TACATGATGGGAAAATAGACTTTTGCAGCAGAGATTGAATCGGAGTCACCTAGTGCAG”, the binding signal is 10200 fluorescence intensity (a.u.).

On to “GATTAATTTACTAGACGAATCTTTTAAGCCTAATTACTCCCGGAGTCACCTAGTGCAG”, for which the binding signal is 36100 fluorescence intensity (a.u.). To “ATAAATGATTGGAGGATTTGTTGTGACTTTTCCACAATGTCGGAGTCACCTAGTGCAG” belongs 58200 fluorescence intensity (a.u.).

“GTTTGATTGATTGATTTCGTGTACCATGCGGACTTCAGATCGGAGTCACCTAGTGCAG”: the binding signal is 65100 fluorescence intensity (a.u.). To “CATCAATTAATTGACATGATACTATCTACCTTGCGTGTCGCGGAGTCACCTAGTGCAG” belongs 65000 fluorescence intensity (a.u.).

“AAACATTAATTAATACCATAATAGTTAGGTGACAATTGACCGGAGTCACCTAGTGCAG”: the binding signal is 27100 fluorescence intensity (a.u.). The figure for “TAAAATTAAATTTACAAGGGTTAATTCGCGAGTAATAACGCGGAGTCACCTAGTGCAG” is 12300 fluorescence intensity (a.u.). To “ATAGATAGATTTCTCCATAAGTAATTACATTGTAGGTAGGCGGAGTCACCTAGTGCAG” belongs 28500 fluorescence intensity (a.u.); to “CTTATATTTGCAAATATTGATGGTTGTTGACATATGAACTCGGAGTCACCTAGTGCAG”, 3210 fluorescence intensity (a.u.). To “CCCAAATAGAAGTAGAATTGAGACACTGAGTGGTGCAAAGCGGAGTCACCTAGTGCAG” belongs 3400 fluorescence intensity (a.u.). Take “ATTAACCATAACCTAATTTGGATAAGCCGACATGGATCGGCGGAGTCACCTAGTGCAG”: the binding signal is 8230 fluorescence intensity (a.u.). To “AGCTAAATTGATTCGTGCACCCAAGTCAACAAGAAAACGTCGGAGTCACCTAGTGCAG” belongs 38900 fluorescence intensity (a.u.).

Turning to “ATGATTGGAGTCAAATTGAACTTGTACTGATGTGGAGGAGCGGAGTCACCTAGTGCAG”, the binding signal is 53400 fluorescence intensity (a.u.). As to “AAAATCAAGATTGATGTGGTTTCACCCCAACACAAGAAAACGGAGTCACCTAGTGCAG”, the binding signal is 8050 fluorescence intensity (a.u.). In the case of “GTCAAGTAACTGAACATTTTAATTGCTGCCGATTATTACCCGGAGTCACCTAGTGCAG”, the binding signal is 13400 fluorescence intensity (a.u.). Consider “AAGGCACGTTGATTGGACTAGTAGTACTACTACGTAGTAGCGGAGTCACCTAGTGCAG”, for which the binding signal is 18400 fluorescence intensity (a.u.). Take “ACGTTGATTAGTTAGTACTAACCTACTCCTACGTGTTAACCGGAGTCACCTAGTGCAG”: the binding signal is 30400 fluorescence intensity (a.u.). The figure for “CCTAATTAATCCGTCATTAGCAAATGTTTATTGTAGCACCCGGAGTCACCTAGTGCAG” is 41300 fluorescence intensity (a.u.). To “ATAGTGATAGGTCTGTCAATGCAGTGAGGTCCTGAAAACCCGGAGTCACCTAGTGCAG” belongs 8210 fluorescence intensity (a.u.); to “AGTAATTTTGGTACAATTAATAAATAAATCTGATACCTCACGGAGTCACCTAGTGCAG”, 21200 fluorescence intensity (a.u.). The figure for “ATCAATAATTGAACATATTTTCATAATAAATTTGTCTTGGCGGAGTCACCTAGTGCAG” is 42100 fluorescence intensity (a.u.); for “TACTCTTAGATTGAACAGGCTTCTGGCTCAAAACTTTTGACGGAGTCACCTAGTGCAG” it is 8550 fluorescence intensity (a.u.). Consider “TTGAGTCTAATTAGTCCATGATTAGCCATAAGTGCTACAGCGGAGTCACCTAGTGCAG”, for which the binding signal was 30600 fluorescence intensity (a.u.). The figure for “AGCTGTTCCAATTATGAACTCACTAACTTTACATAGAGGTCGGAGTCACCTAGTGCAG” is 3650 fluorescence intensity (a.u.).

For the sequence “CCTAATTAATCTGTCATTAGCAAATATTTATTGTAGCATCCGGAGTCACCTAGTGCAG”, the binding signal was 47000 fluorescence intensity (a.u.). The figure for “AGAAATATTCAATCAAGCTACTGCGCACATATATCTTTATCGGAGTCACCTAGTGCAG” is 9630 fluorescence intensity (a.u.). “TCTGATAGCTTGTGAGGGTTTCATTCATCCTCTGCTAGTGCGGAGTCACCTAGTGCAG”: the binding signal is 6630 fluorescence intensity (a.u.). To “TTAATTGATTTGGAAATCCTCTAGTTATCTGGATTAGTTTCGGAGTCACCTAGTGCAG” belongs 37300 fluorescence intensity (a.u.).

In the case of “TAAAACTTAATTAATTATACGTTAATATTACCTCGTTTTGCGGAGTCACCTAGTGCAG”, the binding signal was 53900 fluorescence intensity (a.u.).

As to “CCCTTGATTTACTTGATAATTTGTTATAGGTCCCTATCCCCGGAGTCACCTAGTGCAG”, the binding signal is 53400 fluorescence intensity (a.u.). The figure for “ATTTTACAGGGTGATTTGAACATACAGTAATTATGGCCAACGGAGTCACCTAGTGCAG” is 6520 fluorescence intensity (a.u.); for “TCATATGATTAGGATATATCACATCTCATTATATTATATGCGGAGTCACCTAGTGCAG” it is 17800 fluorescence intensity (a.u.); for “AATTAATTTCTAAATACAATCATTATTCACCTCGTAATATCGGAGTCACCTAGTGCAG” it is 7210 fluorescence intensity (a.u.).

As to “AACTAATTAATTTATTGGCAGGCACTGGCCTACCAAACCTCGGAGTCACCTAGTGCAG”, the binding signal is 53100 fluorescence intensity (a.u.).

On to “TCTCTTCCTTGCTGTGGTGGCGGCGGGCGGGAGGGCGGCGCGGAGTCACCTAGTGCAG”, for which the binding signal is 12700 fluorescence intensity (a.u.). Take “GAAACATGTTGAGATTGATTTACATTTTGTGCGCGAGAAGCGGAGTCACCTAGTGCAG”: the binding signal was 18000 fluorescence intensity (a.u.). To “AAATAATGTACAAAAGGTGATAGATGAAACAATAAAGTAGCGGAGTCACCTAGTGCAG” belongs 4460 fluorescence intensity (a.u.). As for “ATTGCTGATTGAGCATGTAGACATTGCTAGTGGTAGTACGCGGAGTCACCTAGTGCAG”, the binding signal was 58000 fluorescence intensity (a.u.). Consider “AAGTAATTTAGTCAACTCTAAAAGTAACTATGTGTGTGTGCGGAGTCACCTAGTGCAG”, for which the binding signal was 17300 fluorescence intensity (a.u.). Regarding “TTTGATTAATTCAGTGCTTCCTTCCCGTTACATTACACTGCGGAGTCACCTAGTGCAG”, the binding signal is 54000 fluorescence intensity (a.u.). With “AAGATGAGGTGATAGACTGACTAGCACTGAGCTTGCCCGGCGGAGTCACCTAGTGCAG”, the binding signal was 14400 fluorescence intensity (a.u.).

Turning to “GGTTTATTCAATTATGAAATTTTACTCCCCTATGTACTAACGGAGTCACCTAGTGCAG”, the binding signal is 11100 fluorescence intensity (a.u.).
